According to PubChem BioAssay AID1159580 (chemical genetic matrix, 2015):
In all, about 5,500 compounds went through this assay and about 2,000 (36%) were called active. Another 18% or so got no clear call; they are omitted. Cut-off read from the data, not from the text of the source: active = normalized growth mostly below about 0.91 (no sharp cut-off); inconclusive = no clear call, values can overlap the other calls; inactive = mostly above about 0.92. The list shows a part of the results.

Experiment: chemical genetic growth profiling, strain panel (AID 1159580);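 note: tested at 20 µM; growth read once vehicle control cultures reached saturation at 30 °C; 1 = growth at the plate median or of vehicle wells; lower values mean less growth of the strain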
Details: S. cerevisiae deletion strains, growth OD
[1] = locus YAL013W, strain DEP1, stronger effect = lower value
[2] = locus YMR263W, strain SAP30, stronger effect = lower value
[3] = locus YNL153C, strain GIM3, stronger effect = lower value

Measured: normalized growth

Cc1ccc(N=Cc2cccs2)cc1Cl
inactive: [1] 1.01 | locus YBR229C, strain ROT2, stronger effect = lower value 0.998 | locus YCL061C, strain MRC1, stronger effect = lower value 1.03 | locus YDL101C, strain DUN1, stronger effect = lower value 1 | locus YDR150W, strain NUM1, stronger effect = lower value 0.982 | locus YEL061C, strain CIN8, stronger effect = lower value 1 | locus YGR078C, strain PAC10, stronger effect = lower value 1 | locus YHR030C, strain SLT2, stronger effect = lower value 1.04 | locus YHR087W, strain rtc3, stronger effect = lower value 0.999 | locus YJR043C, strain POL32, stronger effect = lower value 1.02 | locus YJR075W, strain HOC1, stronger effect = lower value 1.01 | locus YKL190W, strain CNB1, stronger effect = lower value 0.998 | locus YLR039C, strain RIC1, stronger effect = lower value 0.991 | locus YLR058C, strain SHM2 (second series), stronger effect = lower value 1.01 | locus YLR085C, strain ARP6, stronger effect = lower value 1.05 | locus YLR262C, strain YPT6, stronger effect = lower value 1 | locus YML094W, strain GIM5, stronger effect = lower value 1 | locus YMR219W, strain ESC1, stronger effect = lower value 0.998 | [2] 1 | locus YNL128W, strain TEP1, stronger effect = lower value 1 | [3] 1 | locus YNL298W, strain CLA4 (second series), stronger effect = lower value 1.04 | locus YNL322C, strain KRE1, stronger effect = lower value 1.01 | locus YNR030W, strain Alg12, stronger effect = lower value 1.02 | locus YOL006C, strain TOP1, stronger effect = lower value 1.06 | locus YPL055C, strain LGE1, stronger effect = lower value 1 | locus YPL241C, strain CIN2, stronger effect = lower value 1.05 | locus YPR135W, strain CTF4, stronger effect = lower value 1.01

O=C(O)CC1CCCc2ccccc2C1O (centres undefined)
inactive: [1] 1.01 | locus YAL040C, strain CLN3, stronger effect = lower value 1.09 | locus YCL061C, strain MRC1 (second series), stronger effect = lower value 0.999 | locus YDR363W, strain ESC2, stronger effect = lower value 1.02 | locus YER002W, strain NOP16, stronger effect = lower value 1.01 | [2] 0.997 | [3] 1 | locus YNL175C, strain NOP13, stronger effect = lower value 1.01 | locus YNL197C, strain WHI3, stronger effect = lower value 1.01 | locus YNL224C, strain SQS1, stronger effect = lower value 1.01 | locus YOR083W, strain WHI5 (second series), stronger effect = lower value 1.02
